WRN inhibitor: blocks human WRN helicase; Potency, µM (titrated, usually from 114 µM), usual class: inhibitors; AID 651768; Q14191; 360,000 compounds, 0.46% hits; WRN helicase unwinding, fluorescent forked duplex, kinetic; note: nearly all actives have a fitted effect of over 55% in size
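Kinetic fluorescence helicase assay: unwinding of a quenched forked DNA duplex (100 nM final) with 2 mM ATP final raises red fluorescence (525/598 nm). Compounds sat 15 min at room temperature with 20 nM WRN beforehand.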
FEN1 inh: inhibitors of human flap endonuclease 1 | Recombinant FEN1 flap cleavage, fluorescence, 15 min | 390,000 compounds, 0.35% hits | P39748 | Potency, µM (highest dose often 114 µM), most hits filed as inhibitors; note: nearly all actives have a fitted effect of over 65% in size
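Read-out was taken twice, immediately and after 15 min, following addition of 50 nM substrate to 10 nM FEN1 that had sat with test compound for 15 min at room temperature. Curves came from a four-parameter Hill model.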
Pol beta inh: DNA polymerase beta (human) inhibition. Pol beta primer extension/strand displacement, fluorescence kinetic. Potency, µM (doses to about 114 µM), actives largely listed as inhibitors. P06746. 340,000 compounds, 1.3% hits
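Reaction started by 50 nM substrate onto compound-treated Pol beta (10 nM, 15 min preincubation, room temperature); plates read at 0 min and 10 min. Normalized concentration-effect data fitted by four-parameter Hill equation.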
Pol eta inh: inhibitors of human DNA polymerase eta; recombinant Pol eta, fluorescent DNA replication assay; Potency, µM (highest dose often 114 µM), most hits filed as inhibitors; 390,000 compounds, 1.2% hits; AID 588591
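Pol eta at 10 nM preincubated with compounds 15 min at room temperature; reaction started with fluorescent substrate (50 nM final) and read kinetically at 0 and 10 min.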
Pol kappa inh: inhibitors of human DNA polymerase kappa | Q9UBT6 | purified Pol kappa, fluorescent DNA synthesis assay, 10 min | Potency, µM (top dose mostly 107 µM), most hits filed as inhibitors | 400,000 compounds, 0.53% hits | AID 588579
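10 nM Pol kappa preincubated 15 min at room temperature with compounds, then reaction started with substrate at 50 nM final. Fluorescence read kinetically at 0 and 10 min; buffer-only wells served as negative control.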
Pol iota inh: inhibitors of human DNA polymerase iota | Q9UNA4 | Potency, µM (titrated, usually from 115 µM), actives largely listed as inhibitors | Pol iota fluorescent replication assay, 10 min | 390,000 compounds, 1% hits
Target sequence (Q9UNA4 whole entry, looked up): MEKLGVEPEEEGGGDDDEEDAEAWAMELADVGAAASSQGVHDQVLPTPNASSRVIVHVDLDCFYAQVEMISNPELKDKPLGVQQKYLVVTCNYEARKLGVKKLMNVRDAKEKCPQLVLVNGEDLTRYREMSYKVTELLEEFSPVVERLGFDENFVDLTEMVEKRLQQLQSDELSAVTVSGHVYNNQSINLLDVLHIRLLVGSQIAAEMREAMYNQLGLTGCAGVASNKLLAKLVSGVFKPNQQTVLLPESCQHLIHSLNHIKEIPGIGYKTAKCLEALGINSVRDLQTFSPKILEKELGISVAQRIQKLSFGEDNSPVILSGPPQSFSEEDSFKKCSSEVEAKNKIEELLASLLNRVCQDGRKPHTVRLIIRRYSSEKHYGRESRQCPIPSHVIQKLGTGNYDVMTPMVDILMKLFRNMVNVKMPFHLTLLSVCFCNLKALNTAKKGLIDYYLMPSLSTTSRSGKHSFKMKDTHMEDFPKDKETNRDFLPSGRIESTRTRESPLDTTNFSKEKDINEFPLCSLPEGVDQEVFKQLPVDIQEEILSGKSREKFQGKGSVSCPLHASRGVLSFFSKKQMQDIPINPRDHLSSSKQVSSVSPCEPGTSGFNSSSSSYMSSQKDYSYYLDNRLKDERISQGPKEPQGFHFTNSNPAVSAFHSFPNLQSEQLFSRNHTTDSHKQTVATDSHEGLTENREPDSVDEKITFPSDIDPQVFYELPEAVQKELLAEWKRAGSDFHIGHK
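Fluorescent replication assay read twice, at 0 min and 10 min after adding 50 nM (final) substrate. Enzyme (10 nM) and compounds were first incubated 15 min at room temperature; enzyme-free buffer wells were negative controls.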
Numbers stand for hits; - = inactive; ? = inconclusive; . = no result shown; ! = repeats disagree; [ ] = remark or other dose. Compounds with a hit are over-represented: about 2.4% of the library has one in this group of screens. Calls come from the whole dose curve; as a rule, active = well fitted curve in the direction sought with a large enough effect; inconclusive = small, poorly fitted or top-dose-only effect, or another doubt; inactive = no such curve, though single readings can be large; an effect the other way counts as inactive or inconclusive.

SMILES	WRN inhibitor	FEN1 inh	Pol beta inh	Pol eta inh	Pol kappa inh	Pol iota inh
O=Cc1ccc(CS)cc1	.	-	.	.	-	-
CC1CCCC(C)N1C(=O)COC(=O)c1ccc(S(=O)(=O)N(C)c2ccccc2)cc1 (configuration not stated)	-	-	.	-	-	-
CN(Cc1ccco1)c1ncncc1-c1ccccc1C(F)(F)F	.	.	.	.	-	.
O=C1c2ccccc2C(=O)c2c1cccc2N(CCO)CCO	-	-	-	-	-	-
COc1cccc(N=C2NC(=O)/C(=C/c3cc([N+](=O)[O-])ccc3O)S2)c1	-[11.6 µM]	?	-	28.2µM	-	?
Cc1cc(Br)ccc1NC(=O)COC(=O)c1ccccc1OCC(=O)N(C)C	.	-	.	.	-	-
CC(C)(C)n1nnnc1C1c2ccccc2C(=O)N1CCc1c[nH]c2ccccc12 (configuration not stated)	-	.	.	.	.	.
COc1cc(/C=N/N2C(C)CCCC2C)cc(Br)c1O (configuration not stated)	-	-	-	-	-	-
CC(=O)c1ccc(NC(=O)c2cc3sccc3n2Cc2ccc(Cl)cc2)cc1	.	-	-	-	-	-
CCOC(=O)c1c(N2C(=O)Nc3cc(Cl)c(Cl)cc3N2O)sc2c1CCCCC2	?	?	50.1µM	?	-	-
Oc1ccccc1Oc1ncc(Br)c(Cl)n1	-[11.6 µM]	-	22µM	-	-	50µM
CCN(CC)C(=O)C1=C(C)N(Cc2ccccc2)C(=O)C(CC(=O)NCc2cccs2)C1 (configuration not stated)	-	.	.	-	.	.
CC(C)CNC(=O)C1(C)CCCN1C(=O)CCc1cccs1 (configuration not stated)	-	.	.	.	.	.
CCOC(=O)c1c(C=O)c(C)n(Cc2ccc(Cl)cc2)c1C	-	?	-	-	-	-
O=C(/C=C/c1ccco1)NC(=S)Nc1ccccn1	-	-	40µM	-	-	-
C#CCN1C(=O)C(O)(CC(=O)/C=C/c2ccco2)c2ccccc21 (configuration not stated)	-	-	?	?	?	35µM
CC1=NN(c2ccc(C(=O)O)cc2)C(=O)CC1	-	-	?	-	-	-
O=C(NCCc1ccc(Cl)cc1)c1nc(-c2cccc(F)c2)n2c1CCCCC2	.	-	-	-	-	-
O=c1c(Cl)c(Cl)cnn1Cc1nnc(-c2ccc(Cl)cc2)o1	-[11.6 µM]	-	40µM	50µM	-	40µM
COc1ccc(C(=O)CCC(=O)Nc2cc(Cl)c(O)c(Cl)c2)cc1	-	-	28µM	22µM	?	45µM
CC(=O)N1N=C(N)SC1c1ccc(Cl)c(Cl)c1 (configuration not stated)	-	.	.	-	.	.
C/C(=N\OCC(=O)OCC(=O)NCc1ccccc1)c1ccc2c(c1)OCO2	?	-	.	20µM	?	39.8µM
C=CC(C)n1c(Br)nc2c1c(=O)[nH]c(=O)n2C (configuration not stated)	-	-	-	-	-	-
O=C1CC(c2ccccc2C(F)(F)F)c2c(c3ccccc3[nH]c2=O)O1 (configuration not stated)	.	-	-	-	-	-
N#C/C(=C\c1ccccc1O)C(=O)Nc1cccnc1	-[11.6 µM]	-	-	?	-	89µM
SMILES	WRN inhibitor	FEN1 inh	Pol beta inh	Pol eta inh	Pol kappa inh	Pol iota inh
CN(C)c1ccc(C=Nc2cncc3ccccc23)cc1	.	-	.	.	-	-
O=C(Cc1ccc(NC(=O)N2CCCCc3ccccc32)cc1)NCc1cccc(Br)c1	.	-	-	-	-	-
CCC1C/C(=C\c2cccnc2)C(=O)/C(=C/c2cccnc2)C1 (configuration not stated)	?	-	-	11µM	-	22µM
O=C(Cn1cc(SCc2ccc(C(F)(F)F)cc2)c2ccccc21)N1CCOCC1	.	-	-	-	-	-
N#CCC(=O)c1sccc1-n1cccc1	?	-	-	-	79µM	?
Cc1ccc2occ(CC(=O)Nc3nnc(C(C)C)s3)c2c1	.	-	-	-	-	79µM
Nc1ncnc2oc(-c3ccoc3)c(-c3ccco3)c12	.	18µM	.	.	20µM	11µM
CCOC(=O)c1c(N)n(C2CC(C)(C)NC(C)(C)C2)c2nc3ccccc3nc12	-	-	28µM	-	-	?
O=C1NC(=S)S/C1=C1\Sc2ccccc2N1CCCS(=O)(=O)O	-	-	-	?	-	?
COc1cc(/C=C2\SC(=N)N(c3ccc(F)cc3)C2=O)ccc1O	-	-	?	-	-	-
COc1cccc(N=c2oc3ccccc3cc2-c2nc3ccccc3[nH]2)c1	-	-	-	-	-	?
Cc1cc(C(F)(F)F)n(-c2nc(C(=O)N/N=C/c3ccc(F)cc3)cs2)n1	-	-	-	-	-	89.1µM
O=[N+]([O-])c1ccc(C=C2c3ccccc3-c3ccccc32)cc1	.	-	.	.	-	-
CN[C@@H](CO)C(=O)NC[C@H]1O[C@@H](n2cc(C)c(=O)[nH]c2=O)C[C@@H]1O	-	.	.	-	.	.
O=C(CSc1ccccn1)Nc1ccc2ccccc2c1	.	.	-	.	.	.
C[N+](C)(CCCCCI)c1ccc(/C=C/c2nc3ccccc3s2)cc1	.	?	.	.	45µM	79µM
N=C1/C(=C\c2ccc(-c3cc(Cl)cc(Cl)c3)o2)C(=O)N=C2SC=C(c3ccccc3)N12	-	-	-	-	-	?
CCCCCN1C(C(=O)c2ccccc2)=C(NC(=O)c2ccc(OC)c(OC)c2)c2ccccc2S1(=O)=O	.	-	-	-	-	-
COc1ccccc1CNS(=O)(=O)c1ccc2[nH]cc(C(=O)O)c(=O)c2c1	-	-	28µM	3.2µM	79µM	?
C[C@@H]1C[C@H]2[C@H]3C[C@@H](F)C4=CC(=O)C=C[C@]4(C)[C@@]3(Cl)[C@@H](O)C[C@@]2(C)[C@@H]1C(=O)COC(=O)C(C)(C)C	.	.	.	.	-[19.4 µM]	.
CCOC(=O)/C=C/C(=O)N1CCc2ccccc21	-	-	-	-	-	?
CC1CCN(C(=O)c2ccccc2NC(=O)c2nsc3ccccc23)CC1	.	-	-	-	-	-
CCS(=O)(=O)c1ccc2oc(SCC(=O)c3ccco3)nc2c1	-	-	-	15.8µM	-	?
COc1ccc(C2NC(=S)N3C(c4ccc(OC)cc4)NC(=S)N23)cc1 (configuration not stated)	89µM	-	-	-	-	?
Cc1cc(N(C)C)c(C)cc1/C=C/c1ccnc2ccccc12	.	-	.	.	-	89µM
O=C(O)CS(=O)(=O)c1ccc(Oc2ccc(S(=O)(=O)CC(=O)O)cc2)cc1	-	-	-	-	-	-
CCC(=O)Nc1ccc(C(=O)N/N=C/c2ccc([N+](=O)[O-])cc2)cc1	-	-	?	-	-	-
CN(C)CCn1nnnc1SCC1=C(C(=O)O)N2C(=O)[C@@H](NC(=O)Cc3csc(N)n3)[C@H]2SC1	-	?	.	?	50µM	14µM
CCOC(=O)c1ccc(N2C(=O)C3CC=CCC3C2=O)cc1 (configuration not stated)	-	-	-	-	-	89.1µM
c1ccc(CCNc2ccnc3cc4ccccc4cc23)cc1	-	50µM	22µM	-	-	-
